# Screening results deposited in PubChem BioAssay by National Center for Advancing Translational Sciences (NCATS).
# The list is not random: actives were taken first. Their share in the collection is about 7.9%.
# MARV entry inh = Marburg virus entry inhibition | Potency, µM (titrated, usually from 37.8 µM), for inactives: at the top dose activity change, negative = inhibition, actives largely listed as inhibitors | 300,000 compounds, 1.8% hits | AID 540276 | Marburg virus pseudotyped entry inhibition, cell reporter; calls by dose curve; tested in HEK293 cells; also: potency is read from the fitted curve at half-maximal effect
# FMDV antiviral = antivirals against foot and mouth disease virus. FMDV antiviral cell-based qHTS. Potency, µM (series often up to 57.9 µM), inactives show top-dose activity change, negative = inhibition, usual class: inhibitors. 410,000 compounds, 1.2% hits; calls by dose curve; tested in HEK293T cells; also: read-out not given here; potency is read from the fitted curve at half-maximal effect; nearly all actives have a fitted effect of over 45% in size
# HCMV antiviral = blocks human cytomegalovirus replication | 410,000 compounds, 4.5% hits | HFF cells, HCMV-luciferase reporter, 72 h; active compounds read low | AID 1259415 | activity change, negative = inhibition, % at 57.5 µM; in the data active = activity change below about -60%; inconclusive = no clear call, values can overlap the other calls; inactive = above about -39%
#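 Steps: HFFs plated, 16 h 37C; compounds added; HCMV-luciferase added to MOI 1 PFU/cell; 72 h 37C; OneGlo reagent, 5 min room temperature; luminescence read, normalized to controls.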
# LASV entry inh = inhibitors of Lassa virus binding or cell entry; 300,000 compounds, 1.2% hits; Lassa virus pseudotype entry inhibition, cell reporter; Potency, µM (series often up to 37.9 µM), without a hit: top-dose activity change, negative = inhibition, hits mostly inhibitors; calls by dose curve; tested in HEK293 cells; also: potency is read from the fitted curve at half-maximal effect; nearly all actives have a fitted effect of over 50% in size
# HCV inh = inhibitors of hepatitis C virus infection; 340,000 compounds, 3.4% hits; Huh7.5.1 HCVcc-Cre infection, luciferase reporter, 44 h; Potency, µM (doses to about 41.8 µM), inactives show top-dose activity change, negative = inhibition, most hits filed as inhibitors; active = well fitted inhibition curve with a large enough effect; inconclusive = small, poorly fitted or top-dose-only effect, or another doubt; inactive = no such curve, though single readings can be large or run the other way; also: potency is read from the fitted curve at half-maximal effect
#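 Cells (1,000/well) were plated 4 h before compound, then infected with HCVcc-Cre virus (~0.5 moi). After 44 h further culture, infection was read as luciferase luminescence following a 15 min substrate incubation at room temperature.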
# * = called active by the depositor; ? = inconclusive; . = not tested or not shown; ! = not confirmed by another sample; [ ] = another dose, or the depositor's remark. % is scaled to controls: 0 for no effect and ±100 for the full control effect.
SMILES,MARV entry inh,FMDV antiviral,HCMV antiviral,LASV entry inh,HCV inh
CC(Oc1ccc(Cl)cc1Cl)c1nc(-c2ccc(NC(=O)c3cccnc3)cc2)no1 (stereo not given),11µM*,28µM*,-72*,?,11µM*!
CCOC(=O)C1=C(C)NC(=O)NC1c1ccc(-c2ccc(Cl)cc2)o1 (stereo not given),?,?,9,-3%,?
CCn1cc(CN2CCCC(C(=O)c3ccc(-c4ccccc4)cc3)C2)cn1 (stereo not given),?,-9%,-61*,?,?
O=C(COC(=O)c1ccc2[nH]c3c(c2c1)CCCC3)Nc1ccc(Cl)cc1Cl,8.9µM*,-18%,-11,5%,?
O=C(CCS(=O)(=O)c1ccc(Cl)cc1)Nc1ccccc1Br,-5%[46.1 µM],-4%,-98*,17%,3%
CN(C)C(=O)c1ccc(Nc2cc3c(cn2)cc(-c2cccnc2)n3Cc2ccccc2)cc1,.,.,-13,.,.
O=C(Nc1cccc(NC(=O)c2ccc(Cl)cc2Cl)c1)c1cccnc1,?,?,20,.,32µM*
Cc1ccc(S(=O)(=O)N2CCCCC2)cc1C(=O)Nc1ccc(N2CCOCC2)cc1,-5%,-21%,-33,0%,?
CS(=O)(=O)c1ccc(C(=O)Nc2ccc(S(=O)(=O)N3CCCCC3)cc2)cc1,?,-28%,-28,-7%,?
O=C1SC(c2ccccc2)=C/C1=C\N1CCCCC1,28%,.,100,5%,11µM*
Cc1csc(NC(=O)c2cc3c(s2)CCC3)n1,13µM*,-41%,47,?,7%
CCOc1ccc(-n2c(-c3ccc(Br)cc3)c[n+]3c2CCCCC3)cc1,?,?,-99*,?,-14%
Cc1c(Cl)cccc1NS(=O)(=O)c1ccc(-c2cnc(C3CC3)o2)cc1,.,-17%,-80*,?,.
Cc1nc(N2CCN(Cc3ccccc3)CC2)nc2c1C(=O)CCC2,?,25µM*,-97*,-16%,?
COC(=O)c1ccccc1Sc1ncnc2onc(C)c12,?,28µM*,-23,-10%,?
Cc1cccc(N2CCN(C(=O)CCC(=O)N3CC(C)Oc4ccc(C)cc43)CC2C)c1 (stereo not given),.,28µM*,-15,.,?
COc1ccc(-n2ncc3c2ncn2nc(-c4ccc(Cl)cc4Cl)nc32)cc1,10%[46.1 µM],16%,-27,9%[46.1 µM],.
CC(C)c1ccc(NC(=O)C2Cc3c(-c4cccc(C(N)=O)c4)ccnc3O2)cc1 (stereo not given),.,-13%,11,.,.
CCOc1ccc2nc(N(CCCN(C)C)C(=O)c3ccc4c(c3)CCCC4)sc2c1,.,-47%,-40,.,?
CCC(=O)NC(c1ccco1)c1cc(Br)c2cccnc2c1O (stereo not given),.,-25%,?,.,.
CCOC(=O)c1ccc(N=c2sc(C(=O)OC)cc(=O)n2C2CC2)cc1,-1%,?,15,-1%,-5%
COc1ccc(COC(=O)N/N=C2\C[C@@H](O)[C@@H](O)[C@@H]3[C@@H]4C(=O)N(Cc5ccccc5)C(=O)[C@@H]4CC[C@H]23)cc1,-25%[14.2 µM],.,.,.,.
CCOC(=O)c1ccc(NC(=O)C2(c3ccc(OC)cc3)CCCC2)cc1,?,?,-30,11µM*,-15%
CN1CCN(c2ncnc3c2cnn3-c2cccc(Cl)c2)CC1,.,-2%,71,?,.
CNC(=O)c1c2c(nc3ccc(Br)cc13)CCCC2,-8%[46.1 µM],-25%,-1,?,25µM*
SMILES,MARV entry inh,FMDV antiviral,HCMV antiviral,LASV entry inh,HCV inh
COc1ccccc1CN1CCOc2ccc(CN3CCC(Oc4cccnc4)CC3)cc2C1,.,-10%,.,.,.
CC(=Nc1ccc(C)cc1C)c1sc2ccccc2c1O,.,-24%,-19,.,?
CC(=O)c1ccc(NC(=O)CSc2nnc3ccc(-c4ccc(Br)cc4)nn23)cc1,.,-6%,-17,-6%[46.1 µM],.
CC(=O)c1cccc(Nc2nc(-c3sc(N)nc3C)cs2)c1,11%,?,20,?,?
Cc1ccc(OCCNc2ccc(S(=O)(=O)N3CCCC3)cn2)cc1,-24%[46.1 µM],3%,5,?,-11%
O=C(c1ccco1)c1cn(CC(=O)N2CCCc3ccccc32)c2ccccc12,?,?,33,-2%,11µM*
O=c1c(O)c(-c2ccc(O)cc2)oc2cc(O)cc(O)c12,.,51%,.,.,6.3µM*
Cc1ccc(CNC(=O)CN2C(=O)C3(SCC(=O)N3c3ccc(F)c(F)c3)c3ccccc32)cc1 (stereo not given),.,5%,-12,-4%[46.1 µM],.
Cc1ccc(NC(=S)N(CCCN2CCN(C)CC2)Cc2cccs2)cc1,?,-3%,52,?,?
CC(=O)Nc1ccc(CNc2nc(NC(C)C)nc3cc(-c4ccccc4)sc23)cc1,.,46%,-98*,.,.
Cc1cccc(NC(=O)Cn2cc(C(=O)C3CCCCC3)c3ccccc32)c1C,?,?,-93*,-29%[46.1 µM],.
COc1ccc(OC)c(NC(=O)C2CCN(S(=O)(=O)c3c(C)noc3/C=C/c3ccc(C)cc3)CC2)c1,.,-18%,-15,17%[46.1 µM],.
COc1ccc(C(=O)Nc2nc(C)c(C(C)=O)s2)cc1S(=O)(=O)N1CCOCC1,.,-10%,-92*,.,-16%
CCOC(=O)C1(CCCc2ccccc2)CCN(Cc2nccn2CC)CC1,?,?,?,?,10µM*
CC(C)CCNC(=O)c1cccc(S(=O)(=O)N2CCc3ccccc32)c1,?,3%,8,4µM*,?
COc1cccc(NC(=O)CSC2=Nc3ccccc3C3=NC(CC(=O)NCc4ccc5c(c4)OCO5)C(=O)N23)c1 (stereo not given),.,-19%,36,-3%[46.1 µM],.
O=C(Nc1sc2c(c1C(=O)NCc1ccccc1)CCCC2)c1cc(=O)c2ccccc2o1,1%[46.1 µM],-17%,-12,-1%[46.1 µM],.
CCCOc1ccc(-c2nn(-c3ccccc3)cc2C2NC(=O)NC(C)=C2C(=O)OC(C)C)cc1 (stereo not given),?,-10%,-35,-30%[46.1 µM],.
CC(=O)Nc1ccc(Nc2nc(-c3sc(C)nc3C)cs2)cc1,-40%,32µM*,-29,?,?
CCc1ccccc1NC(=O)c1ccc2c(SCC(=O)O)c3c(nc2c1)CCC3,18%[46.1 µM],26%,12,-1%[46.1 µM],.
CC(=O)Nc1ccccc1NC(=O)C/C(C)=N/NC(=O)c1ccncc1,-3%,-17%,-89*,11%,24%
CCCCC(=O)OCC(=O)C1(O)Cc2c(O)c3c(c(O)c2C(OC2CC(NC(=O)C(F)(F)F)C(O)C(C)O2)C1)C(=O)c1c(OC)cccc1C3=O (stereo not given),?,-3%,-98*,?,3.5µM*
COC(=O)C1=C(C)N(Cc2ccccc2)C(=O)NC1c1ccccc1 (stereo not given),?,.,.,-20%[14.3 µM],.
Cc1ccc(-c2nn(C)c(=O)c3ccccc23)cc1S(=O)(=O)NCCN(C)C,11µM*,20%,30,-21%[46.1 µM],6%
CCC[C@H]1[C@H](N(C)Cc2ccccc2)CC[C@@]23CCCN2C(=O)CCC[C@@H]13,.,.,15,.,.
CCOC(=O)c1c(C)oc2c1C(=O)c1ccccc1C2=O,?,-21%,-15,?,5.6µM*
